Data: PubChem BioAssay (EPA / NIEHS)
Calls of active or inactive are those of the source. The calls were made as follows: active = hit-call score of the fitted dose curve at least 0.9, where 1 is the maximum; inactive = score below 0.9.

Columns and labels:
[1] = BSK_CASM3C_SRB: Viability Assessment in the BioMAP Diversity Plus: CASM3C Assay (AID 2283050); conditions: primary human coronary artery smooth muscle cells;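 also: cells exposed to compound for 24 h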
[2] = read-out: Thrombomodulin, THBD (gene 7056); experiment: BSK_CASM3C_Thrombomodulin: BioMAP Diversity Plus: CASM3C Assay for Thrombomodulin Biomarker Activity (AID 2283051); conditions: primary human coronary artery smooth muscle cells; actives raise or lower the signal;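 also: thrombomodulin protein level measured by ELISA 24 h after dosing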
[3] = read-out: Tissue Factor, F3 (gene 2152); experiment: BSK_CASM3C_TissueFactor: BioMAP Diversity Plus: CASM3C Assay for Tissue Factor Biomarker Activity (AID 2283052); conditions: primary human coronary artery smooth muscle cells; actives raise or lower the signal;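 also: cell surface tissue factor protein level read by ELISA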
[4] = read-out: Interferon-gamma inducible Protein 10 (IP10), CXCL10 (gene 3627); experiment: BSK_hDFCGF_IP10: BioMAP Diversity Plus: hDFCGF Assay for Interferon-gamma inducible Protein 10 (IP10) Biomarker Activity (AID 2283053); conditions: primary human foreskin fibroblasts; actives raise or lower the signal
How it was run: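 Chemical-treated human skin fibroblasts (primary) were sampled at 24 h for IP-10 by ELISA. Both increases and decreases relative to DMSO were scored.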

[5] = read-out: Urokinase-type plasminogen activator receptor (uPAR), PLAUR (gene 5329); experiment: BSK_CASM3C_uPAR: BioMAP Diversity Plus: CASM3C Assay for Urokinase-type plasminogen activator receptor (uPAR) Biomarker Activity (AID 2283054); conditions: primary human coronary artery smooth muscle cells; actives raise or lower the signal;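 also: cell-surface uPAR protein level quantified by ELISA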
[6] = read-out: Vascular cell adhesion molecule 1 (VCAM1), VCAM1 (gene 7412); experiment: BSK_CASM3C_VCAM1: BioMAP Diversity Plus: CASM3C Assay for Vascular cell adhesion molecule 1 (VCAM1) Biomarker Activity (AID 2283055); conditions: primary human coronary artery smooth muscle cells; actives raise or lower the signal;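 also: VCAM-1 protein level quantified by ELISA on the cells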
[7] = read-out: Collagen III, COL3A1 (gene 1281); experiment: BSK_hDFCGF_CollagenIII: BioMAP Diversity Plus: hDFCGF Assay for Collagen III Biomarker Activity (AID 2283056); conditions: primary human foreskin fibroblasts; actives raise or lower the signal
How it was run: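 Human foreskin fibroblast primary cultures sampled 24 h after dosing; Collagen III quantified by ELISA. Signal fitted bidirectionally against DMSO baseline.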

[8] = read-out: Epidermal growth factor receptor (EGFR), EGFR (gene 1956); experiment: BSK_hDFCGF_EGFR: BioMAP Diversity Plus: hDFCGF Assay for Epidermal growth factor receptor (EGFR) Biomarker Activity (AID 2283057); conditions: primary human foreskin fibroblasts; actives raise or lower the signal
How it was run: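 Cell-based multiplexed assay in primary human foreskin fibroblasts. EGFR is read by ELISA 24 h after treatment and compared with DMSO controls.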

[9] = read-out: Interleukin-8 (IL8), CXCL8 (gene 3576); experiment: BSK_hDFCGF_IL8: BioMAP Diversity Plus: hDFCGF Assay for Interleukin-8 (IL8) Biomarker Activity (AID 2283058); conditions: primary human foreskin fibroblasts; actives raise or lower the signal
How it was run: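 Primary human foreskin fibroblasts (hDFCGF system) dosed with chemical; IL-8 measured by ELISA 24 hours later. Bidirectional curve fitting relative to DMSO baseline; cytotoxicity tracked in parallel cultures by SRB total protein staining.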

[10] = BSK_hDFCGF_Proliferation: Cell Proliferation Assessment in the BioMAP Diversity Plus: hDFCGF Assay (AID 2283059); conditions: primary human foreskin fibroblasts;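 also: curves fitted for both rise and fall of signal versus DMSO baseline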
How it was run: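 Steps: dose primary human dermal fibroblasts (foreskin); […] fix in 10% TCA; stain with 0.1% SRB; read 560 nm; fit gain or loss of signal against DMSO.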

[11] = read-out: TIMP metallopeptidase inhibitor 1 (TIMP1), TIMP1 (gene 7076); experiment: BSK_hDFCGF_TIMP1: BioMAP Diversity Plus: hDFCGF Assay for TIMP metallopeptidase inhibitor 1 (TIMP1) Biomarker Activity (AID 2283062); conditions: primary human foreskin fibroblasts; actives raise or lower the signal
How it was run: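 Human foreskin fibroblast primary cultures dosed for 24 h; secreted/surface TIMP-1 quantified by ELISA. Bidirectional curve fitting against DMSO baseline; cytotoxicity tracked in parallel cultures by SRB total-protein staining.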

[12] = read-out: Monokine induced gamma interferon (MIG), CXCL9 (gene 4283); experiment: BSK_hDFCGF_MIG: BioMAP Diversity Plus: hDFCGF Assay for Monokine induced gamma interferon (MIG) Biomarker Activity (AID 2283063); conditions: primary human foreskin fibroblasts; actives raise or lower the signal
How it was run: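 MIG/CXCL9 measured by ELISA 24 h after dosing primary human skin fibroblasts. Activity fitted in both directions against DMSO controls. Cytotoxicity was checked in parallel cultures by SRB staining read at 560 nm.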

[13] = read-out: Matrix Metallopeptidase 1 (MMP1), MMP1 (gene 4312); experiment: BSK_hDFCGF_MMP1: BioMAP Diversity Plus: hDFCGF Assay for Matrix Metallopeptidase 1 (MMP1) Biomarker Activity (AID 2283064); conditions: primary human foreskin fibroblasts; actives raise or lower the signal
How it was run: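 Human foreskin fibroblasts exposed to chemical for 24 h; MMP1 detected by ELISA, with DMSO as baseline for bidirectional fitting.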

[14] = read-out: Vascular cell adhesion molecule 1 (VCAM1), VCAM1 (gene 7412); experiment: BSK_hDFCGF_VCAM1: BioMAP Diversity Plus: hDFCGF Assay for Vascular cell adhesion molecule 1 (VCAM1) Biomarker Activity (AID 2283065); conditions: primary human foreskin fibroblasts; actives raise or lower the signal
How it was run: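 Human foreskin fibroblast primary cells dosed with chemical, VCAM-1 measured by ELISA at 24 h. Bidirectional curve fitting relative to DMSO as negative control/baseline.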

[15] = read-out: Plasminogen activator inhibitor-1 (PAI1), SERPINE1 (gene 5054); experiment: BSK_hDFCGF_PAI1: BioMAP Diversity Plus: hDFCGF Assay for Plasminogen activator inhibitor-1 (PAI1) Biomarker Activity (AID 2283066); conditions: primary human foreskin fibroblasts; actives raise or lower the signal
How it was run: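 Human skin fibroblast cultures receive chemical for 24 h before PAI-1 is measured by ELISA; signal changes are fitted bidirectionally against DMSO-treated wells.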

[16] = read-out: Intercellular Adhesion Molecule 1 (ICAM1), ICAM1 (gene 3383); experiment: BSK_KF3CT_ICAM1: BioMAP Diversity Plus: KF3CT Assay for Intercellular Adhesion Molecule 1 (ICAM1) Biomarker Activity (AID 2283067); conditions: primary human keratinocytes with fibroblasts; actives raise or lower the signal
How it was run: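 Human keratinocyte–foreskin fibroblast co-culture was treated for 24 h. Cell-surface ICAM-1 was quantified by ELISA, fitted bidirectionally relative to DMSO. Cytotoxicity was checked in parallel cultures by SRB total-protein staining.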

[17] = read-out: Interferon-gamma inducible Protein 10 (IP10), CXCL10 (gene 3627); experiment: BSK_KF3CT_IP10: BioMAP Diversity Plus: KF3CT Assay for Interferon-gamma inducible Protein 10 (IP10) Biomarker Activity (AID 2283068); conditions: primary human keratinocytes with fibroblasts; actives raise or lower the signal
How it was run: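 KF3CT co-culture (keratinocytes + foreskin fibroblasts), 24 h compound, IP-10 by ELISA; bidirectional fit vs DMSO baseline.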

[18] = BSK_KF3CT_SRB: Viability Assessment in the BioMAP Diversity Plus: KF3CT Assay (AID 2283069); conditions: primary human keratinocytes with fibroblasts;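 also: read 24 h after compound addition; fitted for both signal gain and loss against DMSO baseline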
How it was run: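 Overt cytotoxicity is assessed as total protein by sulforhodamine B staining in parallel human skin co-cultures at 24 h after dosing. DMSO serves as negative control and baseline.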

[19] = BSK_hDFCGF_SRB: Viability Assessment in the BioMAP Diversity Plus: hDFCGF Assay (AID 2283061); conditions: primary human foreskin fibroblasts;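 also: cells exposed to compound for 24 h before the read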
How it was run: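 Human foreskin fibroblasts in 96-well plates were treated 24 h. Total protein was measured by 0.1% SRB staining after 10% TCA fixation, read at 560 nm. Data were fitted bidirectionally against DMSO.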

Compound: O=C(Nc1ccccc1)Nc1ccnc(Cl)c1
- outcome [1]: inactive
- outcome [2]: inactive
- outcome [3]: inactive
- outcome [4]: inactive
- outcome [5]: inactive
- outcome [6]: inactive
- outcome [7]: inactive
- AC50 [8]: 148 nM (active)
- outcome [9]: inactive
- outcome [10]: inactive
- outcome [11]: inactive
- outcome [12]: inactive
- outcome [13]: inactive
- outcome [14]: inactive
- outcome [15]: inactive
- outcome [16]: inactive
- outcome [17]: inactive
- outcome [18]: inactive

Compound: Cc1cc(Cl)ccc1OCC(=O)O
- outcome [1]: inactive
- outcome [2]: inactive
- outcome [3]: inactive
- outcome [4]: inactive
- outcome [5]: inactive
- outcome [6]: inactive
- outcome [7]: inactive
- outcome [8]: inactive
- outcome [9]: inactive
- outcome [10]: inactive
- outcome [11]: inactive
- outcome [12]: inactive
- outcome [13]: inactive
- outcome [14]: inactive
- outcome [15]: inactive
- outcome [16]: inactive
- outcome [17]: inactive
- outcome [18]: inactive

Compound: CCCCNC(=O)n1c(NC(=O)OC)nc2ccccc21
- outcome [1]: inactive
- AC50 [2]: 17.4 µM (active)
- outcome [3]: inactive
- AC50 [4]: 33.8 µM (active)
- outcome [5]: inactive
- outcome [6]: inactive
- outcome [7]: inactive
- outcome [8]: inactive
- outcome [9]: inactive
- AC50 [10]: 15 µM (active)
- outcome [19]: inactive
- outcome [11]: inactive
- outcome [12]: inactive
- AC50 [13]: 11.3 µM (active)
- outcome [14]: inactive
- outcome [15]: inactive
- outcome [16]: inactive
- outcome [17]: inactive
- outcome [18]: inactive

Compound: Cc1c(F)c(F)c(COC(=O)C2C(/C=C(\Cl)C(F)(F)F)C2(C)C)c(F)c1F (stereo not drawn)
- outcome [1]: inactive
- AC50 [2]: 14 µM (active)
- outcome [3]: inactive
- outcome [4]: inactive
- outcome [5]: inactive
- outcome [6]: inactive
- outcome [7]: inactive
- outcome [8]: inactive
- outcome [9]: inactive
- AC50 [10]: 10.8 µM (active)
- outcome [11]: inactive
- outcome [12]: inactive
- AC50 [13]: 1.22 µM (active)
- outcome [14]: inactive
- outcome [15]: inactive
- outcome [16]: inactive
- outcome [17]: inactive
- outcome [18]: inactive
